ELG1 genotoxic: qHTS screen for small molecules that induce genotoxicity in human embryonic kidney (HEK293T) cells expressing luciferase-tagged ELG1; HEK293T ELG1-luciferase reporter, luminescence, 16 h; Potency, µM (titrated, usually from 46 µM), without a hit: at the highest dose activity change, positive = activation, most hits filed as activators; 330,000 tested, 1.3% active; AID 504466, 2011; further: % of control where 0% means no effect; nearly all actives have a fitted effect of over 60% in size
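Genotoxic stress is detected as increased luminescence from luciferase-tagged ELG1 in HEK293T cells, measured with ONE-Glo after a 16 hr treatment at 37 °C.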
FLuc modulator: qHTS profiling assay for firefly luciferase inhibitor/activator using purifed enzyme and Km concentrations of substrates (counterscreen for miR-21 project). Potency, µM (titrated, usually from 57.5 µM), for inactives: at the highest dose activity change, negative = inhibition, actives largely listed as inhibitors. Luciferin 4-monooxygenase (Photinus pyralis), P08659. purified FLuc, Km substrates, luminescence inhibition. 360,000 tested, 6.9% active;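 further: plate controls were vehicle for no effect and reference inhibitor for full effect; nearly all actives have a fitted effect of over 55% in size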
Target sequence (P08659 whole entry, looked up): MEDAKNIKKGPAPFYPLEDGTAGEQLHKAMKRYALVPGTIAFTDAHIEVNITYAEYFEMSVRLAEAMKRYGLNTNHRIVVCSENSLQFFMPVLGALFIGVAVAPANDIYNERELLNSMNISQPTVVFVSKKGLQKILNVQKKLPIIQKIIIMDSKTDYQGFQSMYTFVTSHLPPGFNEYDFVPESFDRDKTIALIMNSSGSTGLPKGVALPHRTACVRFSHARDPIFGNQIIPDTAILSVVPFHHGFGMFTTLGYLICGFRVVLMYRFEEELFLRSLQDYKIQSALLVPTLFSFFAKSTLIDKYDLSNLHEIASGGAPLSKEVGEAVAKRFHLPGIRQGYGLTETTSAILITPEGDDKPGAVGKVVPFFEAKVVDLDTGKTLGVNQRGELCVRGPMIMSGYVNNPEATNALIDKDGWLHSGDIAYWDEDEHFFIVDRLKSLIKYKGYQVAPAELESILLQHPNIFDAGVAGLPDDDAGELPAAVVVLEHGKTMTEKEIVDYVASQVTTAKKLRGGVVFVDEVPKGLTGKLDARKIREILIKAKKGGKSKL
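Biochemical qHTS of compounds, final roughly 60 µM downward over six points, against 10 nM purified firefly luciferase using Km concentrations of substrates (10 uM D-luciferin, 10 uM ATP) in Tris acetate pH 7.5 buffer; luminescence output.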
ELG1 repair inh: qHTS screen for small molecules that inhibit ELG1-dependent DNA repair in human embryonic kidney (HEK293T) cells expressing luciferase-tagged ELG1; HEK293T ELG1-luciferase reporter, luminescence, 16 h; DNA damage induced by 5-fluorouridine; Potency, µM (doses to about 46.1 µM), inactives show at the top dose activity change, negative = inhibition, usual class: inhibitors; 330,000 tested, 2.3% active; further: on the % scale 0 is the no-effect control and ±100 the full control effect; nearly all actives have a fitted effect of over 55% in size
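5-Fluorouridine DNA damage + compound/DMSO, 2,000 cells/well, 16 h, 37 °C/5% CO2. ONE-Glo, 30 min RT, luminescence. Readout = decrease in reporter signal.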
NPC1 prom act: qHTS Assay for NPC1 Promoter Activators; Potency, µM (titrated, usually from 9.22 µM), for inactives: at the highest dose activation, most hits filed as activators; 320,000 tested, 2.4% active; Huh7 NPC1 promoter luciferase reporter, 24 h; further: % of control where 0% means no effect; nearly all actives have a fitted effect of over 60% in size
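In 1536-well qHTS, Huh7 cells harboring an NPC1 promoter–luciferase construct received compound for 24 h; activation was quantified by luminescence following luciferase reagent addition.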
Rab9 promoter act: qHTS Assay for Rab9 Promoter Activators; Potency, µM (doses to about 9.22 µM), for the others: top-dose activation, negative = inhibition, actives largely listed as activators; 320,000 tested, 2.8% active; Huh7 Rab9 promoter-luciferase reporter, luminescence, 24 h; further: % of control where 0% means no effect; nearly all actives have a fitted effect of over 60% in size
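Quantitative HTS format; Huh7 Rab9-luciferase reporter cells (1500/well) receive compound 2 h post-plating, incubate 24 h at 37 °C, then get luciferase reagent for 10 min before luminescence reading.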
SMN2 splice up: qHTS Assay for Enhancers of SMN2 Splice Variant Expression | 210,000 tested, 2.8% active | Potency, µM (series often up to 46.1 µM), without a hit: at the top dose activity change, positive = activation, most hits filed as activators | HEK293 SMN2-luciferase splicing reporter, luminescence, 30-36 h; further: % of control where 0% means no effect; nearly all actives have a fitted effect of over 55% in size
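qHTS luciferase splicing reporter: luminescence rises when SMN2 exon 7 is included in transfected HEK293 cells. Compound exposure lasted 30-36 h at 37C, with 4.5 mM final sodium butyrate as control, followed by a ONE-Glo read.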
Active calls of the source: *; ? = inconclusive; . = no result shown; ! = not confirmed by another sample; [ ] = dose if it differs, or a comment. In the library only some 9.4% were active in any assay of this set; here they are far more common. The call rests on the fitted dose curve; in most records, active means well fitted curve in the direction sought with a large enough effect; inconclusive means small, poorly fitted or top-dose-only effect, or another doubt; inactive means no such curve, though single readings can be large; an effect the other way counts as inactive or inconclusive. Potency means the concentration at half of the fitted maximal effect.

SMILES	ELG1 genotoxic	FLuc modulator	ELG1 repair inh	NPC1 prom act	Rab9 promoter act	SMN2 splice up
Cc1ccc(OCC(=O)Nc2nnc(S(=O)(=O)N3CCCCCC3)s2)cc1	-3%	9.5µM*!	-4%	-1%	-8%	.
COc1cccc(C(=O)CSc2nnc(-c3cc(OC)c(OC)c(OC)c3)o2)c1	-1%	2%	21µM*	-4%	22%	4%
Cc1ccc(C(=O)N/N=C\c2ccccc2[N+](=O)[O-])cn1	9%	12µM*	?	3.5µM*	2.8µM*	13µM*
CC(C)Nc1nnc(SCC(=O)c2c(N)n(Cc3ccccc3)c(=O)n(C)c2=O)s1	-5%	-1%	18µM*	-1%	-9%	-36%
COc1ccc(CCNC(=O)c2cc3c(s2)-c2c(C)cccc2OC3)c(OC)c1	.	-4%	.	.	.	8%
O=C(O)Cc1csc(Nc2cccc(Cl)c2)n1	3%	-6%	?	-3%	2%	12%
O=C(N/N=C/c1cccc(O)c1)c1ccccc1O	?	1.5µM*	?	1%	8%	.
Cc1cccnc1NC(=S)Nc1ccc(Br)cc1Cl	?	4.8µM*	?	3.2µM*	3.2µM*	25µM*
CCOC(=O)c1ccc(NC(=S)NC(=O)c2nn(CC)cc2Br)cc1	2%	-3%	18%	10%	2%	12%
O=C(CN1C(=O)/C(=C/c2ccccc2)SC1=S)NC1CCS(=O)(=O)C1 (stereo not given)	-1%	-18%	19%	-8%	0%	.
O=C(NCc1ccccc1)c1ccc2c(c1)OCCO2	9%	?	?	19%	?	19%
Cc1sc(=NC(=O)c2ccco2)n(C)c1-c1ccc(F)cc1	?	2.4µM*	?	2.8µM*	2µM*	3.5µM*
COc1ccc(-n2nc(C(=O)NCC(=O)N3CCCCC3)c3ccccc3c2=O)cc1	1%	3µM*	?	4%	11%	.
Cc1cccc(N(C)C(=O)Cc2c(C(=O)O)[nH]c3ccccc23)c1	.	-13%	.	.	.	8%
Cn1c(=N)n(CC(=O)c2ccc(Cl)c(Cl)c2)c2ccccc21	?	0.38µM*	?	?	?	.
COc1ccc2c(c1)-c1nc(NC(=O)c3ccc(C)cc3)sc1CC2	.	2.7µM*	.	.	.	12%
CCN1C(=O)/C(=C/N2CCc3ccccc32)SC1=S	6.5µM*	?	?	2.8µM*	3.2µM*	10µM*
Cc1ccc2nc(NS(=O)(=O)c3ccc(Cl)cc3)c(Nc3ccc(C(=O)O)cc3)nc2c1	.	11µM*	.	.	.	-23%
Clc1ccc(OCc2cn3cccnc3n2)c2ncccc12	16µM*	?	?	?	?	11µM*
CCc1ccc(NC(=O)c2ccc(CN3C(=O)C(C)=C(c4ccc(C)cc4)S3(=O)=O)cc2)cc1	.	-6%	.	.	.	.
CC1=C(C(=O)OCC2CCCCC2)C(c2ccc(Cl)cc2)CC(=O)N1 (stereo not given)	.	-16%	.	.	.	-15%
CC(C)Sc1ncc(Cl)c(C(=O)Nc2ccc(S(=O)(=O)N3CCCCC3)cc2)n1	.	-1%	.	.	.	1%
Cc1ccc(NC(=O)COC(=O)c2ccccc2-c2nc3ccccc3s2)c(C)c1	-6%	-3%	?	3%	0%	17%
CC(=O)Nc1ccc(NC(=O)c2ccc(OCc3c(C)noc3C)cc2)cc1	7%	.	0%	.	.	.
COc1ccccc1Nc1ncc2c(n1)CCN(CC(C)C)C2	.	21µM*	.	.	.	.
CCOC(=O)c1ccc(-c2ccc(/C=N/NC(=O)Cc3nnc(N)s3)o2)cc1	14%	?	?	2.5µM*	3.2µM*	.
c1cncc(CN=C2Nc3ccccc3CS2)c1	-1%	-2%	?	6%	1%	7%
c1ccc(-n2ncc3c(NCCN4CCOCC4)ncnc32)cc1	13µM*	?	?	?	11%	.
